± gives the standard deviation of the averaged measurements. Whole data set: some 25,000 sequences, median “ln(normalized median fluorescence intensity)” near 8.6, cut for the highest 2% near 10. The list comes from a sample in which the highest values are over-represented; it also holds similar and randomly drawn sequences.
System: PfAP2-EXP AP2 domain (GST-tagged)
Experiment: gcPBM binding intensity (ln(normalized median fluorescence intensity)); higher = stronger DNA binding
Outline: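 GST-fused DNA-binding domains of P. falciparum, expressed in E. coli, were applied at about 25 μg on average for 1 h to an Agilent 4 × 180k array of primer-extended double-stranded 36-bp intergenic genomic probes and negative controls. Binding intensity is the highest Masliner-normalised natural-log median intensity across replicate spots of either probe orientation, measured with Alexa488 anti-GST antibody and a 488 nm scan.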

| Sequence | gcPBM binding intensity (ln) |
| --- | --- |
| TATTAAATATTGTAATGTACATATATAATATAATAT [XGTACX_site1809] | 8.53 ± 0.17 |
| CACAGTGATATAAAAACACACATGAATTCTAATTTC [CACACA_site6884] | 8.3 ± 0.21 |
| TCATGGAATATTTAAAGTACAAAAAGTGTTCTTTAC [XGTACX_site715] | 8.21 ± 0.3 |
| TTTCTTTTTATATTCACACATAAATATATATATATA [CACACA_site6053] | 9.81 ± 0.28 |
| ATATATATATATATATGTACATATATACATATACAT [XGTACX_site2350] | 9.99 ± 0.43 |
| AATACGTTTATATATTGTACGTTATATATATATATA [XGTACX_site7452] | 9.91 ± 0.33 |
| TAATTATTTTCGGTACGTACTAATGTATATATAATT [XGTACX_site3895] | 8.67 ± 0.42 |
| AAGAAATAAATACATACACACATATATAAATAAATA [CACACA_site7559] | 8.68 ± 0.18 |
| AATATATGGTTCCTTGATATTAAATTCAATTTAATG [CACACA_negctrl_site71] | 8.41 ± 0.52 |
| ATATATATATATATATGTACACATAAAAAGAAAGAA [XGTACX_site1603] | 10.2 ± 0.21 |
| TAATTGTAGACATGCACACACAAATATTATATATGT [CACACA_site845] | 8.72 ± 0.45 |
| CACCCACTAATAAACACACACATATATATATATATA [CACACA_site389] | 10.2 ± 0.35 |
| TTATAAATATTCTTGGGTACTTAAGATGATATGTAA [XGTACX_site5496] | 8.34 ± 0.39 |
| ATATATAGATAATCAAGTACATAACAAGATATAAGA [XGTACX_site2186] | 8.81 ± 0.47 |
| ATATATATATATGTCTGTACATAAAAAATAATAAAT [XGTACX_site3122] | 10 ± 0.36 |
| ATATATATATATATAGTGCAAATAAAAAATAGACAA [GTGCAC_site9796] | 10.2 ± 0.3 |
| ATATATATATATGTATGTACATATTTTTTTTAACAC [XGTACX_site8475] | 9.93 ± 0.4 |
| TCCATATGCAAACTGGTGCACAAGTAGCTTTTATAT | 8.99 ± 0.3 |
| CCAATACATAGAAACTGTACATTATGCATTATACAC [XGTACX_site3531] | 8.79 ± 0.28 |
| GATTCTTCACCGTACTCACACATATATATATATATA [CACACA_site5665] | 10.2 ± 0.52 |
| AATGTTTTTGTGAGATGTATAAATTTTATTTTATTT [XGTACX_negctrl_site413] | 8.38 ± 0.38 |
| ATAAAAAGCTAAAAAGTGCAAAAAGTAAATATTTAA | 9 ± 0.44 |
| TAAAAAATTAATAAAGTGCATAAATATTACAATATT | 8.32 ± 0.18 |

| Sequence | gcPBM binding intensity (ln) |
| --- | --- |
| TCAATTTTACTTGTTTGTACATAAAATAATAAGGTT [XGTACX_site3732] | 8.44 ± 0.47 |
| ATATAAATAAAAAAAAAAAAAAAAAAAAAAAAAAAA [CACACA_negctrl_site972] | 8.01 ± 0.43 |
| TTGGTGATATTTTTCTCACACATTTACCAGAGATGT [CACACA_site4684] | 8.44 ± 0.37 |
| TATGAATGGTTAAGTACACACATATTAATATATGTA [CACACA_site3490] | 8.49 ± 0.45 |
| AATAAATTGAAACACACACACACATATATATATATA [CACACA_site848] | 10.2 ± 0.32 |
| ATAACACAAAATTGTTGTACACGTGTTAATAAGTGA [XGTACX_site4452] | 9.12 ± 0.33 |
| TATATATTTTTTTCAAGTACACATTACAGTTACATA [XGTACX_site2713] | 8.62 ± 0.38 |
| TTATCATTTTAAATCACACACATATATATATATATA [CACACA_site2849] | 10.1 ± 0.49 |
| ATAAATAAGATATATACACACATATCTATACATATT [CACACA_site6369] | 8.28 ± 0.49 |
| TTTTCTTTTAAACATATATATATATATATATATATA [XGTACX_negctrl_site559] | 10.4 ± 0.23 |
| ACATATTAATTATTATGACATACATATCAGTTATTA [TGCATGCA_negctrl_site126] | 8.38 ± 0.27 |
| TATATATATAAATACACACACACACCCCAAAGCGTA [CACACA_site4211] | 9.18 ± 0.46 |
| TATAAATATACACCCACACACATATATATATATATA [CACACA_site3745] | 10.2 ± 0.4 |
| TTATAAAAAAAAAAAAAAAATATATATATATATATA [XGTACX_negctrl_site592] | 10.3 ± 0.13 |
| TCAACAAAATTGAAGGAACACACATACATATATATA [CACACA_site7940] | 8.87 ± 0.23 |
| TACATATTTATATACACACACACACGGATATTTATA [CACACA_site7239] | 8.94 ± 0.28 |
| TACACCCACCCACATACACACACATACACATATATA [CACACA_site8503] | 9.33 ± 0.71 |
| AAAAAAATGAAACACACACACACATATATATATATA [CACACA_site1043] | 10.1 ± 0.26 |
| ATATATATATATATGTGTACATATGTATATATATCT [XGTACX_site2930] | 10.1 ± 0.4 |
| AAAAAAAAAAAAAAAACACACATACACCCCCACCCA [CACACA_site9117] | 10.4 ± 0.3 |
| ATAAATTGAAGTAAATTTGACCTTTTTTTTTTTTTT [GTGCAC_negctrl_site354] | 8.31 ± 0.27 |
| TTTTTTATTAAATATATATAATAATAATAATTTGTA [CACACA_negctrl_site1719] | 7.9 ± 0.37 |
| TATAAATGATTAATTTGTACATATTTTACTTAATTG [XGTACX_site5271] | 8.18 ± 0.37 |

| Sequence | gcPBM binding intensity (ln) |
| --- | --- |
| TTTTATTTTTTATTTGCACACAATATGTAAAAAAAT [CACACA_site2927] | 8.71 ± 0.16 |
| ATATATATATATATATGTACATATATACATATATGT [XGTACX_site1521] | 10 ± 0.49 |
| AACTTCTTTTTTATAACACACAAAATATATATACAA [CACACA_site282] | 8.69 ± 0.42 |
| TATATAATTATAAGAACACACATATATATATATATA [CACACA_site2472] | 10.2 ± 0.2 |
| AATGATACACATATATGTACATATATATATATATAT [XGTACX_site5391] | 10 ± 0.58 |
| TGTATAATATTTGGTGCACACAAATTAACAACTGTT [CACACA_site9245] | 9.21 ± 0.32 |
| ATTTAGAAAAATAAAACACACATATATATGTAAATA [CACACA_site4113] | 8.66 ± 0.48 |
| AATATATATATATATACACACACACCGATATATATA [CACACA_site8158] | 8.79 ± 0.33 |
| ATTTTATTTTTTGAGTGTACTAGTTCAACAACTCCG [XGTACX_site8600] | 8.72 ± 0.52 |
| ATATATATATATATATGTACTAAGAATTCTTTAAAA [XGTACX_site8476] | 10.3 ± 0.16 |
| TGTTCTAATTTTAATTGTACATATATACATATATAT [XGTACX_site7290] | 8.46 ± 0.35 |
| TATATATATTAATTTATTTATTTGTTTATTTATTTA [CACACA_negctrl_site185] | 8.41 ± 0.18 |
| TAAATATATATATAAGTGCATTATATATATATATAA | 8.58 ± 0.028 |
| TGGGAAAAAATATATGCACACCCCCCAAAAAAAAAA [CACACA_site8696] | 11.1 ± 0.35 |
| TATACTCATAAATACACACACATATATATATATATA [CACACA_site5822] | 10.2 ± 0.28 |
| AATATATTTTTTCACTGTACTTTTATTATATATACA [XGTACX_site8312] | 8.97 ± 0.36 |
| AATTAATGGTTAAAGGTGCACAATACATATATTACA [GTGCAC_site9943] | 9.57 ± 0.45 |
| TATGTAACCTGTTTTACACACCCCCACCCCCCTCTT [CACACA_site319] | 10.3 ± 0.17 |
| TTGTATAAAATATGTAGTACAATAATATAACATTTT [XGTACX_site8607] | 8.55 ± 0.2 |
| TTTTATCGTTTTTTTTTTTTTTTTTTTTTTTTTTTT [CACACA_negctrl_site1309] | 9.06 ± 0.092 |
| TTATCATTTTAAATCACACACATATATAAATATGTA [CACACA_site7359] | 8.28 ± 0.35 |
| TTTTTCTTTTTTACAGTGCATAAATATATGTATTGT [GTGCAC_site9399] | 8.61 ± 0.32 |
| TATATATAAATATATGTGCACTTTTTATATTTATAT | 9.06 ± 0.099 |

| Sequence | gcPBM binding intensity (ln) |
| --- | --- |
| TAATTGTACACATGCACACACAAATATTATAGATGT [CACACA_site6528] | 8.99 ± 0.37 |
| ATTTAGTATTCGAAACGTACACATATATATATATAT [XGTACX_site3910] | 10.2 ± 0.4 |
| TATTATAATTAATATACACACGCTTATATATATATA [CACACA_site75] | 9.93 ± 0.3 |
| AAAATATATTAAGGCACACACATACAGATATATATA [CACACA_site5951] | 8.9 ± 0.37 |
| TACTTTATATAAAGATCAAAAAATAAATAATTATAA [TGCATGCA_negctrl_site446] | 8.45 ± 0.21 |
| AAAAAAAAAAAAAAAAATATATTTATGAAATAAAAA [TGCATGCA_negctrl_site262] | 8.405 ± 0.078 |
| TTAATATATTTTAAAAGTACATAATATTATTTTTTA [XGTACX_site3642] | 8.04 ± 0.26 |
| GGTTAGACGAAATATACATGCAATGGAAAATAAGTT [TGCATGCA_site23] | 9.42 ± 0.24 |
| TTTATAATTTATATCACACATATATCTGTAATAAAT [CACACA_site5048] | 8.24 ± 0.44 |
| TATATATAGCATATTTCACACACACCGAATGAATAT [CACACA_site9182] | 8.64 ± 0.36 |
| ATAAATATGGAGCACACACACATAAACATACATATA [CACACA_site421] | 8.84 ± 0.67 |
| AAAATTAATAAATAAACACACATATTTATATTTATA [CACACA_site7266] | 8.03 ± 0.41 |
| TCATACATGTATATGTGTACATATAATGTATATTCC [XGTACX_site6082] | 8.3 ± 0.3 |
| AAATATTAAATGGAAAACAAATATATATATCTTAAT [XGTACX_negctrl_site383] | 8.56 ± 0.38 |
| TATAAAATACTGTATCGATGGGGGAGGGCGCAGGGG [TGCATGCA_negctrl_site250] | 10.3 ± 0.11 |
| GCTTCTTAGTATACTTTATAAAATATATATTAAATA [XGTACX_negctrl_site57] | 8.75 ± 0.47 |
| AAAAAAAAAATTAAATGTACATATATAATATATATA [XGTACX_site7245] | 8.62 ± 0.014 |
| CACAGACACGGACACACACACACACCCACATATATA [CACACA_site4355] | 8.73 ± 0.41 |
| CATTATTATTAACATACACACGTGTTAAATACACCC [CACACA_site6118] | 8.91 ± 0.6 |
| ACATGTATACTTTTTACGAAAAAAAAAAAAAAAAAA [CACACA_negctrl_site1638] | 8.09 ± 0.45 |
| TAAATACATAAATACACACACATATATTATATATAT [CACACA_site4310] | 8.62 ± 0.14 |
